From PubChem BioAssay AID1159580 (chemical genetic matrix, 2015)
The campaign covered roughly 5,500 compounds. About 2,000 (36%) were called active. Not shown: some 18% with an inconclusive outcome. No stated cut-off is given here; in the data, active means normalized growth mostly below about 0.91 (no sharp cut-off); inconclusive means no clear call, values can overlap the other calls; inactive means mostly above about 0.92. Some of the results follow.

Assay: chemical genetic growth profiling, strain panel (AID 1159580);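 further: tested at 20 µM; growth read once vehicle control cultures reached saturation at 30 °C; 1 = growth at the plate median or of vehicle wells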
Details: growth OD
[1] = S. cerevisiae deletion strains, locus YAL013W, strain DEP1, stronger effect = lower value
[2] = S. cerevisiae deletion strains, locus YBR229C, strain ROT2, stronger effect = lower value
[3] = S. cerevisiae deletion strains, locus YDL101C, strain DUN1, stronger effect = lower value
[4] = S. cerevisiae deletion strains, locus YDR150W, strain NUM1, stronger effect = lower value
[5] = S. cerevisiae deletion strains, locus YEL061C, strain CIN8, stronger effect = lower value
[6] = S. cerevisiae deletion strains, locus YGR078C, strain PAC10, stronger effect = lower value
[7] = S. cerevisiae deletion strains, locus YHR030C, strain SLT2, stronger effect = lower value
[8] = S. cerevisiae deletion strains, locus YJR043C, strain POL32, stronger effect = lower value
[9] = S. cerevisiae deletion strains, locus YJR075W, strain HOC1, stronger effect = lower value
[10] = S. cerevisiae deletion strains, locus YKL190W, strain CNB1, stronger effect = lower value
[11] = S. cerevisiae deletion strains, locus YLR039C, strain RIC1, stronger effect = lower value
[12] = S. cerevisiae deletion strains, locus YLR262C, strain YPT6, stronger effect = lower value
[13] = S. cerevisiae deletion strains, locus YMR263W, strain SAP30, stronger effect = lower value
[14] = S. cerevisiae deletion strains, locus YMR307W, strain GAS1, stronger effect = lower value
[15] = S. cerevisiae deletion strains, locus YNL153C, strain GIM3, stronger effect = lower value
[16] = S. cerevisiae deletion strains, locus YNL322C, strain KRE1, stronger effect = lower value
[17] = S. cerevisiae deletion strains, locus YOL006C, strain TOP1, stronger effect = lower value
[18] = S. cerevisiae deletion strains, locus YPL055C, strain LGE1, stronger effect = lower value
[19] = S. cerevisiae deletion strains, locus YPL241C, strain CIN2, stronger effect = lower value

Measured: normalized growth

O=C(O)c1nccnc1C(=O)O
inactive: [1] 0.993 | [2] 0.991 | [3] 0.988 | [4] 0.924 | [5] 0.994 | [6] 1 | [7] 1.02 | S. cerevisiae deletion strains, locus YHR087W, strain rtc3, stronger effect = lower value 1.02 | [8] 0.972 | [9] 0.988 | [10] 1.01 | [11] 1.01 | S. cerevisiae deletion strains, locus YLR058C, strain SHM2 (second series), stronger effect = lower value 1.01 | S. cerevisiae deletion strains, locus YLR085C, strain ARP6, stronger effect = lower value 1.01 | [12] 1.03 | S. cerevisiae deletion strains, locus YML094W, strain GIM5, stronger effect = lower value 1.01 | S. cerevisiae deletion strains, locus YMR219W, strain ESC1, stronger effect = lower value 1.01 | [13] 0.991 | [14] 0.992 | [15] 1 | S. cerevisiae deletion strains, locus YNL298W, strain CLA4 (second series), stronger effect = lower value 1.01 | [16] 1.01 | S. cerevisiae deletion strains, locus YNR030W, strain Alg12, stronger effect = lower value 1.05 | [17] 1.06 | [18] 0.951 | [19] 1.01 | S. cerevisiae deletion strains, locus YPR135W, strain CTF4, stronger effect = lower value 1.05

COP(=O)(OC)OC(Br)C(Cl)(Cl)Br (stereo not drawn)
inactive: [1] 0.966 | S. cerevisiae deletion strains, locus YBR021W, strain FUR4, stronger effect = lower value 1.04 | [2] 0.947 | S. cerevisiae deletion strains, locus YCL029C, strain bik1, stronger effect = lower value 0.997 | S. cerevisiae deletion strains, locus YDL035C, strain GPR1, stronger effect = lower value 0.984 | S. cerevisiae deletion strains, locus YDL074C, strain BRE1, stronger effect = lower value 0.961 | [3] 0.988 | S. cerevisiae deletion strains, locus YDL134C, strain PPH21, stronger effect = lower value 0.994 | S. cerevisiae deletion strains, locus YDL185W, strain tfp1, stronger effect = lower value 0.989 | S. cerevisiae deletion strains, locus YDL192W, strain arf1, stronger effect = lower value 1 | S. cerevisiae deletion strains, locus YDR101C, strain arx1, stronger effect = lower value 0.999 | [4] 0.984 | S. cerevisiae deletion strains, locus YDR162C, strain NBP2, stronger effect = lower value 0.988 | S. cerevisiae deletion strains, locus YDR318W, strain mcm21, stronger effect = lower value 1 | S. cerevisiae deletion strains, locus YDR388W, stronger effect = lower value 1.01 | S. cerevisiae deletion strains, locus YDR502C, strain sam2, stronger effect = lower value 1 | [5] 0.993 | S. cerevisiae deletion strains, locus YER110C, stronger effect = lower value 0.993 | S. cerevisiae deletion strains, locus YER155C, strain BEM2, stronger effect = lower value 1 | S. cerevisiae deletion strains, locus YER167W, strain BCK2, stronger effect = lower value 0.981 | S. cerevisiae deletion strains, locus YGL078C, strain dbp3, stronger effect = lower value 1.01 | S. cerevisiae deletion strains, locus YGL086W, strain mad1, stronger effect = lower value 0.989 | S. cerevisiae deletion strains, locus YGL248W, strain PDE1, stronger effect = lower value 0.968 | [6] 0.987 | S. cerevisiae deletion strains, locus YGR135W, strain pre9, stronger effect = lower value 1.01 | S. cerevisiae deletion strains, locus YGR229C, strain SMI1, stronger effect = lower value 0.996 | S. cerevisiae deletion strains, locus YGR252W, strain gcn5, stronger effect = lower value 1.06 | [7] 1.01 | S. cerevisiae deletion strains, locus YHR079C, strain IRE1 (second series), stronger effect = lower value 0.995 | S. cerevisiae deletion strains, locus YHR094C, strain hxt1, stronger effect = lower value 1.01 | S. cerevisiae deletion strains, locus YHR129C, strain ARP1, stronger effect = lower value 0.969 | S. cerevisiae deletion strains, locus YHR200W, strain rpn10, stronger effect = lower value 0.997 | S. cerevisiae deletion strains, locus YIL066C, strain RNR3, stronger effect = lower value 0.984 | S. cerevisiae deletion strains, locus YIL073C, strain SPO22, stronger effect = lower value 1.06 | S. cerevisiae deletion strains, locus YIL125W, strain kgd1, stronger effect = lower value 1 | S. cerevisiae deletion strains, locus YIR030C, strain dcg1, stronger effect = lower value 1.01 | S. cerevisiae deletion strains, locus YJL095W, strain BCK1, stronger effect = lower value 1 | S. cerevisiae deletion strains, locus YJL134W, strain LCB3, stronger effect = lower value 0.994 | S. cerevisiae deletion strains, locus YJL168C, strain set2, stronger effect = lower value 0.997 | S. cerevisiae deletion strains, locus YJL187C, strain SWE1 (second series), stronger effect = lower value 0.965 | [8] 0.999 | [9] 0.964 | S. cerevisiae deletion strains, locus YKL009W, strain mrt4, stronger effect = lower value 0.948 | S. cerevisiae deletion strains, locus YKL068W, stronger effect = lower value 0.995 | S. cerevisiae deletion strains, locus YKL085W, strain MDH1 (second series), stronger effect = lower value 1.01 | S. cerevisiae deletion strains, locus YKL085W, strain MDH1, stronger effect = lower value 1.01 | [10] 0.997 | S. cerevisiae deletion strains, locus YKR001C, strain vps1, stronger effect = lower value 1.01 | [11] 0.997 | S. cerevisiae deletion strains, locus YLR058C, strain SHM2, stronger effect = lower value 0.979 | S. cerevisiae deletion strains, locus YLR102C, strain apc9, stronger effect = lower value 0.994 | [12] 0.99 | S. cerevisiae deletion strains, locus YLR268W, strain sec22, stronger effect = lower value 1.01 | S. cerevisiae deletion strains, locus YLR330W, strain CHS5, stronger effect = lower value 0.988 | S. cerevisiae deletion strains, locus YLR342W, strain FKS1 (second series), stronger effect = lower value 0.98 | S. cerevisiae deletion strains, locus YLR371W, strain rom2, stronger effect = lower value 0.999 | S. cerevisiae deletion strains, locus YLR418C, strain cdc73, stronger effect = lower value 0.987 | S. cerevisiae deletion strains, locus YML016C, strain PPZ1, stronger effect = lower value 0.989 | S. cerevisiae deletion strains, locus YML032C, strain rad52, stronger effect = lower value 1.01 | S. cerevisiae deletion strains, locus YML124C, strain tub3, stronger effect = lower value 1.01 | S. cerevisiae deletion strains, locus YMR078C, strain ctf18, stronger effect = lower value 1.02 | S. cerevisiae deletion strains, locus YMR223W, strain ubp8, stronger effect = lower value 1 | [13] 0.989 | [14] 1.02 | S. cerevisiae deletion strains, locus YNL067W, strain RPL9B, stronger effect = lower value 0.974 | S. cerevisiae deletion strains, locus YNL128W, strain TEP1, stronger effect = lower value 0.957 | [15] 0.971 | S. cerevisiae deletion strains, locus YNL233W, strain BNI4, stronger effect = lower value 0.978 | S. cerevisiae deletion strains, locus YNL250W, strain rad50, stronger effect = lower value 0.999 | S. cerevisiae deletion strains, locus YNL271C, strain bni1, stronger effect = lower value 1.01 | S. cerevisiae deletion strains, locus YNL298W, strain CLA4, stronger effect = lower value 1.01 | S. cerevisiae deletion strains, locus YNL307C, strain MCK1, stronger effect = lower value 1.02 | [16] 0.987 | S. cerevisiae deletion strains, locus YNR052C, strain pop2, stronger effect = lower value 1.01 | [17] 1.04 | S. cerevisiae deletion strains, locus YOL012C, strain htz1 1.23 | S. cerevisiae deletion strains, locus YOL147C, strain pex11, stronger effect = lower value 1.01 | S. cerevisiae deletion strains, locus YOR061W, strain CKA2, stronger effect = lower value 0.973 | S. cerevisiae deletion strains, locus YOR069W, strain VPS5, stronger effect = lower value 0.998 | S. cerevisiae deletion strains, locus YOR136W, strain idh2, stronger effect = lower value 1 | S. cerevisiae deletion strains, locus YOR144C, strain elg1, stronger effect = lower value 1 | S. cerevisiae deletion strains, locus YOR184W, strain ser1, stronger effect = lower value 1.01 | S. cerevisiae deletion strains, locus YOR316C, strain cot1, stronger effect = lower value 0.992 | [18] 0.99 | [19] 0.998 | S. cerevisiae deletion strains, locus YPR119W, strain clb2, stronger effect = lower value 1.01 | S. cerevisiae deletion strains, locus YPR141C, strain kar3, stronger effect = lower value 0.993 | S. cerevisiae deletion strains, locus YPR163C, strain tif3, stronger effect = lower value 1 | S. cerevisiae deletion strains, locus YPR167C, strain met16, stronger effect = lower value 0.99 | S. cerevisiae deletion strains, strain wtn01, stronger effect = lower value 1 | S. cerevisiae strains, strain wild type, stronger effect = lower value 0.994
